# Results as given in the supplement of paper PMC10849652.
# The full data set covers some 7,900 targets. This sample favours those with a hit. About 0.6% of all pairs of compound and target were hits. Values without a mark were called inactive.
# Experiments:
# Test in all cases: log2 fold change, soluble protein after heating vs DMSO (PISA); higher = thermal stabilisation; K562 cells, 10 uM, 30 min; active = over 0.2 and 3.5 SD of the protein, either way, in both replicates (recomputed)
# erlotinib = compound: C#Cc1cccc(Nc2ncnc3cc(OCCOC)c(OCCOC)cc23)c1 [erlotinib]
# How it was run: (§1)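 K562 cells at 2×10^6 cells/mL were given 10 μM compound for 30 min. Aliquots then went through 3 min of heating across 48°C-58°C, were pooled, and were extracted in PBS with 0.5% NP-40 at 4°C, and the supernatant after 21,000xg for 90 min was quantified by TMTpro 16plex LC-MS/MS with channel sums equalised. Thermal stability relative to control samples, from duplicates, is given as log2 fold change.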
# [1] = compound: C/C(=N\NC(=O)C1=CC(=CC=C1)S(=O)(=O)N2CCOCC2)/C3=C(C=CC(=C3)Cl)O
# How it was run: as §1
# [2] = compound: C1=CC(=C(C=C1Cl)C2=NC3=NC=CN=C3C(=N2)NC4=CC=NC=C4)F
# How it was run: as §1
# [3] = compound: C1=CC(=CC=C1C2=NC3=C(N2)C=C(C=C3)C(=O)N)OC4=CC=C(C=C4)Cl
# How it was run: as §1
# [4] = compound: C1=CC2=C(C=CC(=C2)/C=C\3/C(=O)NC(=NCC4=CC=CS4)S3)N=C1
# How it was run: as §1
# [5] = compound: C1=CC2=NC=CN=C2C=C1/C=C/3\C(=O)NC(=O)S3
# How it was run: as §1
# [6] = compound: C1=CC=C(C=C1)C2=NC(=C(N2)C3=CC=NC=C3)C4=CC(=C(C=C4)Cl)O
# How it was run: as §1
# [7] = compound: C1=CC=C2C(=C1)C3=NNC4=CC=CC(=C43)C2=O
# How it was run: as §1
# [8] = compound: C1CCN(C1)C(=O)NC2=CC=CC(=C2)NC3=NC=C(C(=N3)NCCC4=CN=CN4)Br
# How it was run: as §1
# [9] = compound: C1CN(CCC1(CC2=CC=C(C=C2)Cl)N)C3=NC=NC4=C3C=CN4
# How it was run: as §1
# IRAK-1-4 Inhibitor I = compound: C1COCCN1CCN2C3=CC=CC=C3N=C2NC(=O)C4=CC(=CC=C4)[N+](=O)[O-] [IRAK-1-4 Inhibitor I]
# How it was run: as §1
# ibrutinib = compound: C=CC(=O)N1CCC[C@@H](n2nc(-c3ccc(Oc4ccccc4)cc3)c3c(N)ncnc32)C1 [ibrutinib]
# How it was run: as §1
# [10] = compound: CC(=O)c1cnc2ccc(-c3cc(Cl)c(O)c(Cl)c3)nc2c1N[C@H]1CC[C@H](CN(C)C)CC1
# How it was run: as §1
# ralimetinib = compound: CC(C)(C)Cn1c(N)nc2ccc(-c3[nH]c(C(C)(C)C)nc3-c3ccc(F)cc3)nc21 [ralimetinib]
# How it was run: as §1
# [11] = compound: CC(C)(O)CC(=O)NCCn1ccc2ncnc(Nc3ccc(Oc4cccc(C(F)(F)F)c4)c(Cl)c3)c21
# How it was run: as §1
# [12] = compound: CC(C)C1=C2N=C(C=C(N2N=C1)NCC3=CC=CC=C3)NCCCCCCN
# How it was run: as §1
# [13] = compound: CC(C)C[C@@H](C=O)NC(=O)[C@H](CC(C)C)NC(=O)[C@H](CC(C)C)NC(=O)OCc1ccccc1
# How it was run: as §1
# pinometostat = compound: CC(C)N(C[C@H]1O[C@@H](n2cnc3c(N)ncnc32)[C@H](O)[C@@H]1O)[C@H]1C[C@@H](CCc2nc3cc(C(C)(C)C)ccc3[nH]2)C1 [pinometostat]
# How it was run: as §1
# [14] = compound: CC1=C(C(CC(=O)N1)C2=CC=C(C=C2)C(F)(F)F)C(=O)NC3=C(C=C4C(=C3)C=NN4)F
# How it was run: as §1
# [15] = compound: CC1=C(C2=C(C=C1)C(=O)C3=CC=CC=C3N2CCCN)C
# How it was run: as §1
# Sequence of UniProt Q4G0J3 (Q4G0J3 whole entry, looked up): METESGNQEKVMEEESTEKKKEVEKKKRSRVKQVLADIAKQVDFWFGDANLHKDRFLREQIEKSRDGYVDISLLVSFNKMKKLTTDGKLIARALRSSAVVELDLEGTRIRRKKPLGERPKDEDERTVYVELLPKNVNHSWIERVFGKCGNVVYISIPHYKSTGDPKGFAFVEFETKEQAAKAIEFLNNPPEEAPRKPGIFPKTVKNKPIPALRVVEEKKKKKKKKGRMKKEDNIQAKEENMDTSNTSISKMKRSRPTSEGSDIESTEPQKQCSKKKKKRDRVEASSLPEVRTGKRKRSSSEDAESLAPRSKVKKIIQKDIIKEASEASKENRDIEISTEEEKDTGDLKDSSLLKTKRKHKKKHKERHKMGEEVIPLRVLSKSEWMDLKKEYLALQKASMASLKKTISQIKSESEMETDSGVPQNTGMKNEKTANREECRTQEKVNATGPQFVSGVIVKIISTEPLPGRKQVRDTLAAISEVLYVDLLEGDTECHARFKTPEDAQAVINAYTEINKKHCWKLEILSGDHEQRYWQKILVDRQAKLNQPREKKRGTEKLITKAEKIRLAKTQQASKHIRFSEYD
# Sequence of UniProt O95232 (O95232 whole entry, looked up): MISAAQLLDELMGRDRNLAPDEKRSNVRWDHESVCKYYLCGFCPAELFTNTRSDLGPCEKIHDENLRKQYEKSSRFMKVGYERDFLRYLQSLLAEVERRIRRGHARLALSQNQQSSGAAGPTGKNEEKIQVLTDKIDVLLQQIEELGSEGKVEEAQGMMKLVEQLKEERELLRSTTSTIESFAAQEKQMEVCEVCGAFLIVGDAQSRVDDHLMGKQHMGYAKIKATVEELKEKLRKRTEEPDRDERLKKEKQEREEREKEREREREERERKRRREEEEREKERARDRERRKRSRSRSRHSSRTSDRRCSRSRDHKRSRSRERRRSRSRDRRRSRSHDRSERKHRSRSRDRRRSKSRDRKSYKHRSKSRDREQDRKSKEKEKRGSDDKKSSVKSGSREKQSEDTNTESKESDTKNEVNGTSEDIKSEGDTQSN
# Sequence of UniProt P49441 (P49441 whole entry, looked up): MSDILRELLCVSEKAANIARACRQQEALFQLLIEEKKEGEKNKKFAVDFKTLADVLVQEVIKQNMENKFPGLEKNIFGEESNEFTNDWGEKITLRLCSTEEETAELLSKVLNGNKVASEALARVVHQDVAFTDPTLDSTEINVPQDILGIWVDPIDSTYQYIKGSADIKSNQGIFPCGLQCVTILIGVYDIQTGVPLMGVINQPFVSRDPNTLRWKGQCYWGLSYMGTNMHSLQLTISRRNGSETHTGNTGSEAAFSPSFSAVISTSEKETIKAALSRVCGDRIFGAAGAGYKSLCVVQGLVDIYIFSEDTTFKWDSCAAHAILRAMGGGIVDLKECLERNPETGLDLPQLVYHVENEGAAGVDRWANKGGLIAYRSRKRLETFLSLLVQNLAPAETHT
# Sequence of UniProt P33947 (P33947 whole entry, looked up): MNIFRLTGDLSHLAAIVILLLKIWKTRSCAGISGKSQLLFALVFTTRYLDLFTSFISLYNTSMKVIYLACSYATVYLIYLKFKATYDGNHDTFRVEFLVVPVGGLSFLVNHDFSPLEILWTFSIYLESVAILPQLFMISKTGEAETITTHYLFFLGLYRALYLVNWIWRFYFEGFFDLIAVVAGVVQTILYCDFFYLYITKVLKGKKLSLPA
# Sequence of UniProt Q9H1H9 (Q9H1H9 whole entry, looked up): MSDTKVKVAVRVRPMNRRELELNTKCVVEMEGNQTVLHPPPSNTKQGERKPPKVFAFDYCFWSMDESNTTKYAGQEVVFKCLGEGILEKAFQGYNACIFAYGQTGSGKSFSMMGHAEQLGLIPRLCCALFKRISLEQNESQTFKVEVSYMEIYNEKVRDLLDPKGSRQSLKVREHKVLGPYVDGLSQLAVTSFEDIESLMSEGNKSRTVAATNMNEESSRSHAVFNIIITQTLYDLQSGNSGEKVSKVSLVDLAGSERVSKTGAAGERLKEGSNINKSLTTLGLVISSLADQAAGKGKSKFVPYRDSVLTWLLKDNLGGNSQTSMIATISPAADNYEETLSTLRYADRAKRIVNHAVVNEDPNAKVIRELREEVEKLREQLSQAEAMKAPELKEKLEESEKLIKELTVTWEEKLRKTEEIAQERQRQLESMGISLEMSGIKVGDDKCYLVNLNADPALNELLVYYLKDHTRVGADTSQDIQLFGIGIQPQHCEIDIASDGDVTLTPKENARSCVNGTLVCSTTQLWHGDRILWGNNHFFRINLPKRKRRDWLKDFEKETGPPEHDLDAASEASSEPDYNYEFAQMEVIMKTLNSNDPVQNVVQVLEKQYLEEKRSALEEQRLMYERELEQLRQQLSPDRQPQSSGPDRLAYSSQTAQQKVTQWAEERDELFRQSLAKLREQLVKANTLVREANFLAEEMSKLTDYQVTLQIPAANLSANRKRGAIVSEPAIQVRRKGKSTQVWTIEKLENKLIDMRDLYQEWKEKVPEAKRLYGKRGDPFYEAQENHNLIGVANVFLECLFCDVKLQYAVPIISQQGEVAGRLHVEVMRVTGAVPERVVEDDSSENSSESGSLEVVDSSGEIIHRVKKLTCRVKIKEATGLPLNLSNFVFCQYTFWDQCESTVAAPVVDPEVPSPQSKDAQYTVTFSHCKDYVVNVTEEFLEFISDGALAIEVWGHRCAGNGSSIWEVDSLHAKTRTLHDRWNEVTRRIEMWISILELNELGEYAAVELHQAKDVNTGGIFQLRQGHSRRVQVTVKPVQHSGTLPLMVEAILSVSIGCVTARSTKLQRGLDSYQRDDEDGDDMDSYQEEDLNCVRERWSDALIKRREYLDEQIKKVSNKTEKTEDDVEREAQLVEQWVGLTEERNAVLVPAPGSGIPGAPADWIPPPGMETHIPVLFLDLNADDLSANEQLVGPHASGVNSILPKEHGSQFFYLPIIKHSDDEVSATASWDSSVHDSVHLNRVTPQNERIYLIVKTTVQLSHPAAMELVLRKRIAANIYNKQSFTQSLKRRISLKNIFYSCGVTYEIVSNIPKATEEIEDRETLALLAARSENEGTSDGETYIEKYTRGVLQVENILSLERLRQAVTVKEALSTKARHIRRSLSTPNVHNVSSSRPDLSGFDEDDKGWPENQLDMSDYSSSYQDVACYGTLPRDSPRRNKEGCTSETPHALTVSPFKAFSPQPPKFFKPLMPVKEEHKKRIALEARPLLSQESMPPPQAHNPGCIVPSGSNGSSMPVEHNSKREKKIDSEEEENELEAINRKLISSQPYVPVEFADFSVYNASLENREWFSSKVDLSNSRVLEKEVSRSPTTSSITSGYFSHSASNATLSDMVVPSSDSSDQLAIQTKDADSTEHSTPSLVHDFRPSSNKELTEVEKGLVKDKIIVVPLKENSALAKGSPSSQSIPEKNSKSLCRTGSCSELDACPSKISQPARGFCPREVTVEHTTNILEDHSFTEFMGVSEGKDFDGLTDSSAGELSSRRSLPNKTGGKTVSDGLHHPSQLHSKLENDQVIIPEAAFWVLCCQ
# Sequence of UniProt P20700 (P20700 whole entry, looked up): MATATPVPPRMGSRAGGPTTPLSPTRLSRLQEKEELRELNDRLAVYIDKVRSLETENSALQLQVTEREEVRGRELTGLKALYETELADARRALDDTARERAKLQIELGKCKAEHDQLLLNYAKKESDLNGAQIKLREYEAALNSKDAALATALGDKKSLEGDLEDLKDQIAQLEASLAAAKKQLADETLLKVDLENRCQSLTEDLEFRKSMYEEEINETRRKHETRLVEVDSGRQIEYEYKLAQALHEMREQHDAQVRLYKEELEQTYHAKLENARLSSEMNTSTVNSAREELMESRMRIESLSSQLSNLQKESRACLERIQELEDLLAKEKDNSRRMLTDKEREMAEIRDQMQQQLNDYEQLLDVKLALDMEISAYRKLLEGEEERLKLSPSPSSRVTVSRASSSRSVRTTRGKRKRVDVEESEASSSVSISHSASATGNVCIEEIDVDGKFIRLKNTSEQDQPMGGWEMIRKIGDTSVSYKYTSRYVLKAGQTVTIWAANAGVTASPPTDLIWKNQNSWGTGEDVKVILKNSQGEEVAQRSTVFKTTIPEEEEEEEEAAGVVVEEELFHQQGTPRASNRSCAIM
# Sequence of UniProt Q9C0E8 (Q9C0E8 whole entry, looked up): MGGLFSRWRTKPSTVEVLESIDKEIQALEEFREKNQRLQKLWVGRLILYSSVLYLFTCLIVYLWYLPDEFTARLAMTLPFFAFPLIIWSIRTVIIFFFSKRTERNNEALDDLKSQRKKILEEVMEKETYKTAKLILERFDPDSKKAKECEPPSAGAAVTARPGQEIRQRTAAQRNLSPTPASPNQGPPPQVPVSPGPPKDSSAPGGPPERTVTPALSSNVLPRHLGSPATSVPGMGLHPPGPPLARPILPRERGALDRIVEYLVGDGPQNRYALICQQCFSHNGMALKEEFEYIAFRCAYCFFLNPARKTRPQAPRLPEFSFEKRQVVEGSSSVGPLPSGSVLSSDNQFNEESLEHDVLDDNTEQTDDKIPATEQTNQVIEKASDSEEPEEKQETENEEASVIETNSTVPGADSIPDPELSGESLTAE
# Sequence of UniProt Q9UBF1 (Q9UBF1 whole entry, looked up): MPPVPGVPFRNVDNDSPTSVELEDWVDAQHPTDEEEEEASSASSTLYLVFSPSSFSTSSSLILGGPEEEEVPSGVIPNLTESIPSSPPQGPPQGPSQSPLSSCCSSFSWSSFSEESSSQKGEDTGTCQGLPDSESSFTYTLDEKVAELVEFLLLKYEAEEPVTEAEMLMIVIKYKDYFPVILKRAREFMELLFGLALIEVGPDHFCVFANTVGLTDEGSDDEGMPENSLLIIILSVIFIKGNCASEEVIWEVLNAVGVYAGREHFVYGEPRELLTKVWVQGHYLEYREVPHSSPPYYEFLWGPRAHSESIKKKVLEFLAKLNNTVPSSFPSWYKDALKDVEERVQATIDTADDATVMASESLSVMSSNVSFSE
# Sequence of UniProt P10620 (P10620 whole entry, looked up): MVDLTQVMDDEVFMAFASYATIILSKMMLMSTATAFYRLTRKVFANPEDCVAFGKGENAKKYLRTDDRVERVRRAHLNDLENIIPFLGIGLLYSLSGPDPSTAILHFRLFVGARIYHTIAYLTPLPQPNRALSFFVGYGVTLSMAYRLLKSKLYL
Target,log2 fold change (erlotinib),log2 fold change [1],log2 fold change [2],log2 fold change [3],log2 fold change [4],log2 fold change [5],log2 fold change [6],log2 fold change [7],log2 fold change [8],log2 fold change [9],log2 fold change (IRAK-1-4 Inhibitor I),log2 fold change (ibrutinib),log2 fold change [10],log2 fold change (ralimetinib),log2 fold change [11],log2 fold change [12],log2 fold change [13],log2 fold change (pinometostat),log2 fold change [14],log2 fold change [15]
MDN1 (UniProt Q9NU22),0.063,0.11,0.02,-0.025,0.144,0.037,0.02,-0.022,-0.025,0,-0.011,-0.046,-0.126,-0.015,-0.24,-0.22,-0.029,-0.009,0.006,0.005
KDELR2 (UniProt P33947),-0.06,-0.052,0.048,-0.02,0.042,0.024,0.201,0.048,-0.102,0.019,-0.007,0.03,-0.14,0.127,-0.035,-0.047,-0.568 (active),-0.008,0.024,0.103
INPP1 (UniProt P49441),0.014,0.006,0.073,0.059,0.042,-0.01,0.005,0.044,0.01,-0.101,-0.001,0.023,-0.003,-0.108,-0.039,0.016,-0.007,-0.054,-0.072,-0.03
LEMD2 (UniProt Q8NC56),0.04,0.007,-0.054,-0.002,0.11,0.001,0.042,0.008,-0.016,0.046,0.015,0.082,-0.066,-0.02,-0.024,-0.63 (active),0.022,-0.014,-0.051,0.131
MAGEC2 (UniProt Q9UBF1),-0.026,0.024,-0.099,-0.018,-0.003,0.03,-0.011,-0.004,-0.022,0.051,-0.003,-0.02,0.108,0.093,0.058,-0.059,0.05,-0.003,-0.035,-0.318 (active)
KIF11 (UniProt P52732),0.042,0.032,-0.106,-0.058,0.038,0.012,-0.168,0.011,-0.017,-0.158,-0.097,-0.049,0.063,0.045,-0.024,-0.229,0.04,0.188,0.006,-0.014
ILK (UniProt Q13418),0,-0.119,-0.086,0.016,0.091,0.002,-0.056,-0.056,0.068,0.008,0.029,0.004,-0.029,0.027,-0.081,-0.094,0.128,0.083,-0.005,0.01
LUC7L3 (UniProt O95232),0.011,0.033,-0.018,0.042,-0.093,-0.02,-0.043,-0.104,-0.002,-0.037,-0.123,-0.037,-0.409 (active),-0.024,0.024,-0.04,0.007,-0.023,-0.013,0.109
LNPK (UniProt Q9C0E8),0.011,-0.028,0.05,0,-0.018,0.058,0,-0.02,0.007,0.089,0.041,0.013,0.004,-0.019,0.016,0.05,-0.011,-0.01,0.016,-0.035
LARP7 isoform 3 (UniProt Q4G0J3),0.01,0.119,0.022,0.034,0.06,0.023,0.025,-0.055,-0.052,0.045,-0.061,0.031,0.063,0.111,0.021,-0.246,-0.057,0.05,-0.063,-0.383 (active)
MED1 (UniProt Q15648),-0.022,-0.011,-0.118,-0.001,0.04,0.043,-0.03,-0.043,0.016,-0.025,-0.049,0.002,-0.28 (active),0.032,-0.008,-0.106,0.033,0.189,0.019,0.027
MGST1 (UniProt P10620),-0.032,-0.037,0.063,0.021,0.02,0.038,0.024,-0.057,-0.004,-0.049,0.002,0.033,0.064,-0.01,-0.001,-0.004,0.011,-0.074,0.032,0.054
LRPPRC (UniProt P42704),0.265,0.526,0.002,-0.255,0.204,-0.148,0.185,-0.223,-0.133,-0.197,-0.18,-0.013,-0.439,-0.144,-0.891,-1.09 (active),0.059,0,0.062,-0.252
MIEN1 (UniProt Q9BRT3),0.023,0.048,0.046,-0.02,0.033,0.099,0.035,-0.065,0.024,-0.076,0.105,-0.029,-0.051,-0.075,-0.091,0.074,-0.036,0.019,0.004,0.045
LMNB1 (UniProt P20700),-0.06,0.071,0.001,0.029,-0.073,0.064,-0.07,-0.151,-0.079,0.001,-0.004,-0.03,-0.22,0.015,0.091,-0.048,0.031,0.011,0.01,-0.082
KIF13A (UniProt Q9H1H9),0.065,-0.026,-0.031,0.017,0.056,-0.009,-0.027,-0.055,-0.043,0.072,0.045,0.042,0.047,-0.015,0.025,-0.069,0.035,-0.008,-0.01,-0.044
